HT1080 IDH1KD tx = qHTS for induction of synthetic lethality in tumor cells producing 2HG: qHTS for the HT-1080-IDH1KD cell line; actives 2% (n = 360,000); AID 686971, 2013; Potency, µM (top dose mostly 46.1 µM), without a hit: at the highest dose activity, negative = toxicity, most hits filed as cytotoxic; HT-1080 IDH1 knockdown viability, ATP luminescence, 48 h;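 further: 0% = DMSO wells and -100% = cell-free medium wells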
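Using the IDH1-knockdown HT-1080 line run in the same batch and compound series as the NT line, viability after 48 h at 37 °C was determined by CellTiter-Glo luminescence and expressed as % activity.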
ATXN2 expr inh = Primary qHTS for Inhibitors of ATXN expression. Potency, µM (series often up to 57 µM), for inactives: top-dose activity change, negative = inhibition, hits mostly inhibitors. actives 0.72% (n = 360,000). HEK-293 ATXN2-luciferase reporter, luminescence, 24 h. AID 1745845, 2022; further: on the % scale 0 is the no-effect control and ±100 the full control effect; nearly all actives have a fitted effect of over 55% in size
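ATXN2-luciferase reporter cells (luciferase flanked by upstream and downstream ATXN2 gene portions) were treated 24 h at 37 °C with compounds at up to 57 uM. SteadyGlo luminescence gave expression; GF-AFC fluorescence gave viability.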
HT1080NT lethal = qHTS for induction of synthetic lethality in tumor cells producing 2HG: qHTS for the HT-1080-NT fibrosarcoma cell line. HT-1080-NT fibrosarcoma viability, CellTiter-Glo ATP luminescence, 48 h. Potency, µM (series often up to 46.1 µM), inactives show top-dose activity, negative = less viability, actives largely listed as cytotoxic. actives 1.6% (n = 360,000). AID 686970, 2013;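 further: NT is the 2HG producing partner of a matched IDH1 knockdown line; 0% = DMSO-treated cells and -100% = media-only wells without cells; nearly all actives have a fitted effect of over 55% in size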
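750 cells/well, RPMI + 5% FBS; 2 h settle, compound pin-transfer, 48 h at 37 degrees C. CellTiter-Glo 10 min RT, luminescence. Normalized to DMSO and media-only wells.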
TGFb inhibitor = qHTS for Inhibitors of TGF-b; HepG2 CAGA-GFP TGF-b/SMAD3 reporter, GFP fluorescence, 18 h; TGF-beta stimulated, 500 pg/mL final; Potency, µM (doses to about 46.1 µM), inactives show top-dose activity, negative = inhibition, most hits filed as inhibitors; actives 1.2% (n = 410,000); AID 588855, 2011; further: on the % scale 0 is the no-effect control and ±100 the full control effect; nearly all actives have a fitted effect of over 65% in size
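Cell-based qHTS in HEPG2 carrying a CAGA-GFP Smad reporter; compounds added before 500 pg/mL final TGF-beta, 18 h incubation at 37 degrees C, GFP fluorescence quantified per cell by imaging cytometry.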
HepG2 viability = qHTS for Inhibitors of TGF-b: Cytotox Counterscreen; HepG2 CAGA-GFP viability, ATP luminescence, 18 h; Potency, µM (series often up to 46.1 µM), inactives show at the top dose activity change, negative = cytotoxicity, hits mostly cytotoxic; actives 0.76% (n = 410,000)
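HepG2 CAGA-GFP cells (1000/well, DMEM with 1% FBS) received compound, then TGF-beta at 500 pg/mL final, and were incubated 18 hours at 37 degrees C. Viability was read by CellTiter-Glo luminescence. Media-only wells were set as complete cell-killing and DMSO as no toxicity.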
S2 tox = Viability Counterscreen for Primary qHTS for Inhibitors of ATXN expression. Potency, µM (top dose mostly 56.7 µM), most hits filed as cytotoxic. actives 0.49% (n = 400,000). S2 cells (HEK-293 line with an ATXN2-luciferase reporter) viability, CellTiter-Fluor protease fluorescence, 24 h; further: nearly all actives have a fitted effect of over 40% in size
* = called active by the depositor; i = inactive; ? = inconclusive; . = not tested or not shown; ! = not active in a repeat; [ ] = dose if it differs, or a comment. This is a sample that favours compounds with a hit; in the whole collection about 3.9% have one here. The call rests on the fitted dose curve; in most records, active means well fitted curve in the direction sought with a large enough effect; inconclusive means small, poorly fitted or top-dose-only effect, or another doubt; inactive means no such curve, though single readings can be large; an effect the other way counts as inactive or inconclusive. Potency means the concentration at half of the fitted maximal effect.

SMILES	HT1080 IDH1KD tx	ATXN2 expr inh	HT1080NT lethal	TGFb inhibitor	HepG2 viability	S2 tox
CN(C)c1ccc(-c2ccnc3c2CC(C)(C(=O)Nc2cccc(OC(F)(F)F)c2)O3)cc1 (stereo unspecified)	1%	7%	4%	0%	-15%	i
CN(C)c1ccc(C(=O)OCc2ccccc2)cc1	1%	51%	20%	-9%	-34%	i
Cc1ccc2nc(NNC(=O)c3ccc(S(=O)(=O)N4CCc5ccccc5C4)cc3)sc2c1	4.6µM*	?	?	?	-23%	i
CCN(CC)c1ccc(C(=C2C=CC(=[N+](CC)CC)C=C2)c2cc(S(=O)(=O)O)ccc2S(=O)(=O)[O-])cc1	.	11µM*	.	.	.	?
Cc1ccc(CN2CCc3nnc(C(NC(=O)c4ccoc4)C(C)C)n3CC2)cc1C (stereo unspecified)	.	.	.	.	.	i
Cc1cccc(NC2=Nc3ccccc3N3C2=Nc2c(c(C)nn2-c2ccccc2)C3c2ccc(O)c(O)c2)c1 (stereo unspecified)	16µM*	?	15µM*	?	-99%	i
CCOC(=O)C1=C(O)/C(=C/c2cn(CC(=O)NCC3CCCO3)c3ccccc23)SC1=Nc1ccc(C)cc1 (stereo unspecified)	?	10µM*	?	37%	-30%	?
O=C(COc1ccccc1-c1ccccc1)N/N=C/c1ccncc1	-17%	-9%	-17%	-26%	-27%	i
CCC(C)(C)c1ccc(OCCCC[n+]2cccc(C)c2C)c(C(C)(C)CC)c1	21µM*	.	15µM*	10µM*	-132%	.
COc1cc2c(c(OC)c1OC)-c1ccc(NCc3ccccc3)c(=O)cc1C(NC(C)=O)CC2 (stereo unspecified)	2.3µM*	.	3.7µM*	?	-26%	i
CC(=O)NC(=S)Nc1cccc2c(C)cc(C)nc12	0%	.	3%	0%	-82%	i
OC(CN1CCN(c2cccc(Cl)c2)CC1)c1ccccc1 (stereo unspecified)	-13%	-3%	-4%	-25%	-26%	i
COc1ccc(CCc2nnc(CCC(=O)N(C)Cc3ccnc4ccccc34)o2)cc1	21µM*	-6%	?	0%	-8%	?
CNC[C@H](Cc1ccccc1)NC[C@@H](Cc1cccc2ccccc12)NCCc1ccc(C)cc1	?	?	?	?	18µM*	?
COc1cc2c(cc1OC)C(C)N(CC(=O)Nc1ccc(C)c(S(=O)(=O)N3CCOCC3)c1)CC2 (stereo unspecified)	?	.	16µM*	-6%	-8%	i
Cc1nc([N+](=O)[O-])c(Sc2nc3ccccc3[nH]2)n1Cc1ccccc1	6%	-5%	12%	-50%	-32%	?
CC(=O)Nc1ccc(S(=O)(=O)Nc2ccc(Cl)cn2)cc1	1%	-13%	7%	15%	2%	?
CCOC(=O)c1c(C)c(-c2ccccc2)n(CC(=O)Nc2cc(OC)cc(OC)c2)c1C	.	-13%	.	?	-31%	i
CCOC(=O)CCS(=O)(=O)c1nc(-c2ccccc2)cc(C(F)(F)F)n1	5.2µM*	?	?	?	-119%	.
O=C(CCCCCCCCC#CI)Oc1ccccc1	.	-13%	.	.	.	i
COc1ccccc1-n1cnc(N)c1C(C)=O	2%	-20%	1%	1%	7%	i
CCOc1ccc(Br)cc1S(=O)(=O)Nc1cccc(S(=O)(=O)N(C)c2ccccc2)c1	-27%	-7%	-9%	11µM*	-31%	i
COc1ccccc1-c1csc2ncnc(Sc3nnnn3C)c12	.	-18%	.	?	-13%	i
CC(C)/C=C1\CC/C(=C\c2ccc(N(C)C)cc2)C1=O	17%	68%	12%	-7%	21%	i
Cc1nc2ccc(NC(=O)c3cccc(S(=O)(=O)N(C)c4ccccc4)c3)cc2s1	?	28µM*	?	?	3%	?
SMILES	HT1080 IDH1KD tx	ATXN2 expr inh	HT1080NT lethal	TGFb inhibitor	HepG2 viability	S2 tox
CCN(C(=O)c1c(O)c2c(Cl)cccc2n(C)c1=O)c1ccccc1	.	-11%	.	.	.	.
CCN1CCc2c(sc(-n3cccc3)c2C(C)NC(=O)Nc2ccc(Br)cc2)C1 (stereo unspecified)	.	.	.	10µM*	14µM*	.
COc1ccccc1Nc1nc(NCc2ccco2)c2ccccc2n1	23µM*	-30%	21µM*	?	-54%	i
CC(C)c1cnc2c(c1SCc1ccc([N+](=O)[O-])cc1)c(=O)n(C)c(=O)n2C	.	.	.	?	7%	.
COC(=O)c1ccc2c(C(=Nc3ccc(N(C)C(=O)CN4CCN(C)CC4)cc3)c3ccccc3)c(O)[nH]c2c1	.	24µM*	.	.	.	.
COc1ccc(Nc2nnc(-c3ccc(C)c(S(=O)(=O)N4CCN(C)CC4)c3)c3ccccc23)cc1	.	?	.	14µM*	25%	?
O=C(Nc1cccc(N2CCC(NCc3cnn(-c4ccccc4)n3)CC2)c1)c1cccnc1	.	.	.	.	.	i
CCN(CC)CCC(c1ccc(N(C)C)cc1)c1c(OC)cc(OC)c2ccc(=O)oc12 (stereo unspecified)	-9%	3%	-2%	-4%	-2%	10µM*
COc1ccc(OCc2cc(C(=O)NCCc3ccccc3)no2)c(Cl)c1	16µM*	-14%	?	-18%	-27%	i
Cc1ccccc1CN1C(=O)c2ccccc2S1(=O)=O	-5%	8%	0%	-1%	-25%	i
CN1CCN(S(=O)(=O)c2cccc(C(=O)N(C)Cc3cccs3)c2)CC1	3%	-10%	1%	25%	4%	i

Assay outcomes from PubChem.
